According to PubChem BioAssay AID493169 (National Center for Advancing Translational Sciences (NCATS), 2011):
Inconclusive results are not listed. Activity calls are given as the source filed them. Calls follow the shape of the dose curve; as a rule, active = well fitted inhibition curve with a large enough effect; inconclusive = small, poorly fitted or top-dose-only effect; inactive = flat fitted curve, though single readings scatter.

experiment: CHOP2 Reporter Counterscreen Assay for Inhibitors of Ubiquitin-specific Protease USP2a; conditions: purified enterokinase, fluorogenic substrate, 485/531 nm; series mostly up to 38.3 µM; activity change, negative = inhibition: at the top concentration;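 also: activated enterokinase alone at 50 pM in a cell-free format rather than USP2a or CHOP2; nearly all actives have a fitted effect of over 55% in size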
Excerpt: NIH Molecular Libraries Probe Centers Network [MLPCN] NIH Chemical Genomics Center [NCGC] MLPCN Grant: XO1-MH079852-01 PI Name: Nicholson, Ben. Progenra Inc, Malvern, PA NCGC Assay Overview: Homeostasis of cellular proteins is maintained through a combination of synthesis and degradation. The pathway that accounts for the majority of protein degradation is the ubiquitin-proteasomal pathway. Ubiquitin (Ub) is highly conserved in all cells and the generation of a multi-Ub chain typically targets proteins for degradation by the proteasome. However, ubiquitination is highly reversible and dynamic. Deubiquitination, the reverse process, is catalyzed through the action of enzymes referred to as isopeptidases or deubiquitinating enzymes (DUBs). This group of enzymes is collectively responsible for maintaining adequate pools of free ubiquitin and regulating the ubiquitination status of cellular proteins. The class of DUBs referred to as the ubiquitin-specific proteases (USP) family functions endoproteolytically to cleave Ub chains from a wide range of protein substrates. USP2a deubiquitinates fatty acid synthase (FASN) which has recently been identified as an emerging oncology target. To identify inhibitors of USP2a a cell-free assay was employed. This assay is a counterscreen against the reporter enzyme used to measure USP2a activity in the primary qHTS assay. The reporter enzyme is a protease (enterokinase, EK; EC 3.4.21.9), which is activated when a Ub sequence is cleaved by USP2a. The counterscreen assay is performed in the same buffer and conditions as the primary USP2a coupled assay but uses fully activated EK alone. The assay gives a fluorescent read-out at excitation/emission wavelengths of 485/531. The assay was provided by Progenra, Inc. and has been licensed for sale by LifeSensors, Inc.
NCGC Assay Protocol: The assay buffer, prepared fresh at the day of the assay, contains 20mM Tris-HCl pH 8.0, 2mM CaCl2, 2mM beta-Mercaptoethanol, 0.05% CHAPS. 3uL of 100 pM EK (50 pM final) was dispensed into a medium-binding black solid Kalypsys 1,536 well plate using the Kalypsys dispenser. The assay plate was then pinned with 23nL compounds in DMSO with the Kalypsys pintool in columns 5-48 (0.3% final DMSO concentration). The negative control was buffer/DMSO only in column 3. The assay plate is incubated at RT for 30min. Subsequently, 3uL of reporter substrate (25nM final) were dispensed into the plate using the Kalypsys dispenser. Plates were read after 10 min at RT on a ViewLux (Perkin Elmer) plate reader using the following wavelengths: Ex 485nm /Em 531nm. Data were normalized to the AC100 inhibition (buffer alone). Concentration-response curves were fitted to the normalized data and the concentration-response curves were then classified based on curve quality (r2), response magnitude and degree of measured activity. The time zero reading was used to flag fluorescence artifacts.
% is scaled to controls: 0 for no effect and ±100 for the full control effect; potency is read from the fitted curve at half-maximal effect.

Row | SMILES | activity change, negative = inhibition | Potency
1 | CC(=O)c1c(N2CCCC2)[nH]c(-c2ccccc2)nc1=S | 0.802% (inactive) | –
2 | O=C(COc1ccccc1)NCc1nnc(SCC(=O)Nc2nccs2)n1-c1ccccc1 | -1.22% (inactive) | –
3 | COc1ccc(N(C(=O)C(C)C)S(=O)(=O)c2ccc(Cl)cc2)cc1 | -1.76% (inactive) | –
4 | Cn1c(C(=O)NCCN2CCOCC2)cc2c(=O)n(C)c3ccccc3c21 | -0.0744% (inactive) | –
5 | Cc1cc(C)n2cc(CSc3nnnn3-c3ccccc3C)nc2n1 | 1.35% (inactive) | –
6 | CC1CCCCN1CCNC(=O)CC1Oc2ccccc2NC1=O (stereo not given) | -1.06% (inactive) | –
7 | O=C(Nc1nnc(SCCC2OCCO2)s1)C1CC(=O)N(c2ccc(F)cc2)C1 (stereo not given) | – | 11.2 µM (active)
8 | CCC(CO)Nc1nc(CN2CCCCC2)nc2scc(-c3ccccc3)c12 (stereo not given) | 0.692% (inactive) | –
9 | Cc1ccc(NC(=O)CSc2nnc(COc3ccc(C#N)cc3)n2-c2ccccc2)cc1C | -2.49% (inactive) | –
10 | O=S(=O)(Nc1cccc(-c2cn3c(n2)SCC3)c1)c1ccc(F)cc1F | 0.249% (inactive) | –
11 | CC(C)Cn1c(SCC(N)=O)nnc1-c1cccc(S(=O)(=O)N2CCOCC2)c1 | 1.51% (inactive) | –
12 | CC(C)(C)OC(=O)C[C@H]1C/C=C\C[C@H](CC(=O)N(CCO)Cc2ccccc2)C(=O)NC[C@H](c2ccccc2)OC1=O | 0.71% (inactive) | –
13 | CC(=O)N1c2c(cc(Br)cc2S(=O)(=O)NCc2cccnc2)CC1C (stereo not given) | 2.91% (inactive) | –
14 | Cn1nc(CC(=O)NCc2ccc(F)cc2)c2ccccc2c1=O | 3.02% (inactive) | –
15 | CCOc1ccccc1N(CC(=O)NC(C)(C)C)C(=O)c1ccc(CN2CCOCC2)o1 | -0.122% (inactive) | –
16 | COC(=O)c1ccc(CSc2ncnc3ccccc23)o1 | 4.44% (inactive) | –
17 | O=C(N/C(=C/c1cccnc1)C(=O)N1CCOCC1)c1ccco1 | 0.49% (inactive) | –
18 | NC1=NC(=O)/C(=C/c2cccc(-c3ccc(S(N)(=O)=O)cc3)c2)S1 | -14.4% (inactive) | –
19 | O=C(c1ccccc1)N1CCN(C(=O)N2CCCCC2)CC1 | 2.79% (inactive) | –
20 | CC(C)OCCCNC(=O)CN1C(=O)CC(C)(C)S(=O)(=O)c2ccccc21 | -2.55% (inactive) | –

Row | SMILES | activity change, negative = inhibition | Potency
21 | COc1ccc2[nH]c(=O)c(CN(Cc3ccco3)Cc3nnnn3Cc3ccccc3)cc2c1 | 0.775% (inactive) | –
22 | CCOC(=O)c1sc(NC(=O)Nc2ccccc2)cc1C | 4.87% (inactive) | –
23 | Cn1c(=O)[nH]c(=O)c2c1nc(NCc1ccccc1)n2CCCc1ccccc1 | 1.28% (inactive) | –
24 | CCc1ccccc1OCC(=O)Nc1ccc(N2CCCC2)cc1C | – | 10 µM (active)
25 | O=C1/C(=C/C=C/c2ccco2)SC(=S)N1NS(=O)(=O)c1ccccc1 | – | 3.55 µM (active)
26 | N#CC(c1ccccc1)c1ccc(C(=O)c2ccc(F)cc2)cc1 (stereo not given) | -2.54% (inactive) | –
27 | CCc1cc2cccc(C)c2nc1SCC(=O)N1CCN(C(=O)c2ccco2)CC1 | -3.06% (inactive) | –
28 | O=C(O)C(Cc1ccccc1)N1C(=O)/C(=C/C=C/c2ccco2)SC1=S (stereo not given) | – | 2.51 µM (active)
29 | COc1ccc(C(=O)CSc2nnc(-c3ccco3)c(-c3ccco3)n2)cc1 | – | 6.31 µM (active)
30 | CCOC(=O)c1[nH]c2ccc(OC)cc2c1NC(=O)CCN1CCCC(C)C1 (stereo not given) | -6.26% (inactive) | –
31 | COc1cc(OC)cc(-c2c(C#Cc3ccsc3)c3cc(-c4ccc(OC)c(OC)c4)ccc3n2C)c1 | 5.46% (inactive) | –
32 | CSCC[C@H](NC(=O)C1CCN(S(=O)(=O)c2ccc(C)cc2)CC1)C(=O)NCc1ccco1 | -11.1% (inactive) | –
33 | CCn1c(=O)c(C(=O)Nc2ccccc2S(N)(=O)=O)c(O)c2ccccc21 | – | 11.2 µM (active)
34 | Cc1ccc(N2CCN(C(=O)CCc3nc4ccccc4[nH]3)CC2)c(C)c1 | 3.76% (inactive) | –
35 | COC(=O)N/N=C\c1cc(Br)ccc1OCc1ccccc1 | -4.47% (inactive) | –
36 | C[C@@H]1CN([C@@H](C)CO)C(=O)c2cc(NC(=O)CCC(F)(F)F)ccc2O[C@H]1CN(C)S(=O)(=O)c1ccc(Cl)cc1 | 1.64% (inactive) | –
37 | O=S(=O)(c1ccccc1)N(CC1CO1)c1cc(Cl)ccc1Cl (stereo not given) | 2.84% (inactive) | –
38 | NS(=O)(=O)c1ccc(NC(=O)CN2CCCCC2)cc1 | 0.546% (inactive) | –
39 | CN1CCN(Cc2c(O)ccc3c(=O)c(Oc4ccccc4Cl)c(C(F)(F)F)oc23)CC1 | 5.85% (inactive) | –
40 | C=C(C)COc1ccc(-c2[nH]ncc2Oc2ccccc2OCC)c(O)c1 | 4.58% (inactive) | –
